# Compound activity (PubChem BioAssay)
# This excerpt belongs to a sample that is enriched for hits.
# Tb PYK inh: blocks Trypanosoma brucei pyruvate kinase; 0.12% of 410,000 active; AID 624173; Potency, µM (doses to about 76.8 µM), inactives show top-dose activity, negative = inhibition, most hits filed as inhibitors; TbPYK enzyme, Kinase-Glo Plus ATP luminescence, 45 min; further: potency means the concentration at half of the fitted maximal effect; on the % scale 0 is the no-effect control and ±100 the full control effect; nearly all actives have a fitted effect of over 50% in size
#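 Assay buffer: 50 mM TEA pH 7.2, 100 mM KCl, 10 mM MgCl2, 0.05% BSA, 0.01% Tween-20. Pyruvate kinase from T. brucei plus substrate met compound, then ADP (130 uM final). Luminescence was read post 45 min RT.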
# RE007 growth inh: less growth of the S. pombe RE007 Vpr strain; 0.21% of 360,000 active; Potency, µM (series often up to 92.2 µM), for the others: at the top dose activity change, negative = less growth, most hits filed as inhibitors; S. pombe RE007 Vpr strain, BacTiter-Glo ATP luminescence, 24 h; active means well fitted falling curve with a large enough effect; inconclusive means small, poorly fitted or top-dose-only effect; inactive means no such curve, though single readings can be large or run the other way; further: potency means the concentration at half of the fitted maximal effect; on the % scale 0 is the no-effect control and ±100 the full control effect; nearly all actives have a fitted effect of over 50% in size
#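 Fission yeast RE007 carrying one integrated HIV-1 vpr copy, seeded at OD 0.01 in PMG+AL medium with 23 nL pinned compound. Grown 24 h at 30 degrees; viability read by BacTiter-Glo luminescence after 5 min.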
# LmPK inh: inhibitors of Leishmania mexicana pyruvate kinase | 0.37% of 290,000 active | Potency, µM (doses to about 57.5 µM), for the others: top-dose activity change, negative = inhibition, most hits filed as inhibitors | AID 1721 | Q27686 | purified LmPK, Kinase-Glo ATP luminescence, 1 h; further: potency means the concentration at half of the fitted maximal effect; on the % scale 0 is the no-effect control and ±100 the full control effect
# Target sequence (Q27686 whole entry, looked up): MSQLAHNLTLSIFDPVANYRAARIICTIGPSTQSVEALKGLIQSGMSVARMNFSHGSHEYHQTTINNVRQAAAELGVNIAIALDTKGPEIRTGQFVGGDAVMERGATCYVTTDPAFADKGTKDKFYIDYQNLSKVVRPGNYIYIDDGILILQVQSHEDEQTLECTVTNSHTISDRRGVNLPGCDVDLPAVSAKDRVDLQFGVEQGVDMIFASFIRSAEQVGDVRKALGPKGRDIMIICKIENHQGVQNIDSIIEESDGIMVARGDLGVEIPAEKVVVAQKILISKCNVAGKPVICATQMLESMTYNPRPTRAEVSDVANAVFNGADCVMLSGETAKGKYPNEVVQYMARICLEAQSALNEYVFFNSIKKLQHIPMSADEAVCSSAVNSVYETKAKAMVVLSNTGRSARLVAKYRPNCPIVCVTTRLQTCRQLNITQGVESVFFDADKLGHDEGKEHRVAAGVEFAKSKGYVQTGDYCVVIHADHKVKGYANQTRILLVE
#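 Screened at intermediate enzyme activity to detect both inhibitors and activators: LmPK at 0.1 nM, with a 0.5 nM enzyme column as activation reference. PEP 0.5 mM, ADP 0.1 mM; ATP detected by luminescence after 1 h.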
# FBPA Giardia inh: Giardia lamblia aldolase inhibition | A8B2U2 | purified Giardia FBPA | Potency, µM (doses to about 59.6 µM), for inactives: at the highest dose activity, negative = inhibition, usual class: inhibitors | 0.71% of 290,000 active | AID 2451; further: potency means the concentration at half of the fitted maximal effect; on the % scale 0 is the no-effect control and ±100 the full control effect; nearly all actives have a fitted effect of over 55% in size
#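 40 nM FBPA preincubated 10 min at RT with compound (up to 57.5 uM final), then substrate plus GAPDH/TPI/NAD/arsenate coupling and diaphorase/resazurin added. Fluorescence read after 20 min at RT, 525/598 nm.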
# CHX counter: affects cycloheximide protein synthesis inhibition readout, counter-screen | max response, % | cell reporter, cycloheximide protein synthesis inhibition counterscreen | 12% of 300,000 active | AID 2314; in the data active means max response mostly above about 13%, no sharp cut-off; inactive means mostly below about 14%; further: read at 38.3 µM for the half of the compounds with a filed dose; 0% is about no effect
# Shiga toxin inh: blocks Shiga toxin action in Vero cells. Vero cells, Shiga toxin protein synthesis inhibition reporter. inhibition, % at 38.7 µM. 9.2% of 290,000 active. AID 2315; in the data active means inhibition mostly above about 28%, no sharp cut-off; inactive means mostly below about 43%; further: 0% is about no effect
# * = called active by the depositor; ? = inconclusive; nt = not tested or not shown. Unless noted, the call rests on the fitted dose curve; in most records, active means well fitted curve in the direction sought with a large enough effect; inconclusive means small, poorly fitted or top-dose-only effect, or another doubt; inactive means no such curve, though single readings can be large; an effect the other way counts as inactive or inconclusive.
SMILES,Tb PYK inh,RE007 growth inh,LmPK inh,FBPA Giardia inh,CHX counter,Shiga toxin inh
Cc1noc(C)c1C(=O)N1CCC2(CCN(Cc3ccccc3)CC2)CC1,-6.1%,nt,nt,6.0%,nt,nt
O=C(NCc1ccccc1)C12CC3CC(CC(Cl)(C3)C1)C2,-3.2%,39.9%,7.0%,-2.5%,-3.0,2.3
O=C(N/N=C/c1ccccn1)c1cccc(NC(=O)c2ccccc2Cl)c1,-11.5%,6.8%,-5.4%,4.6%,11.3*,34.0*
COc1ccc(C2/C=C\CN(C(=O)c3ccc(C)cc3)C(C)C(=O)N2Cc2ccc(F)cc2)cc1 (stereo not drawn),nt,nt,nt,-6.9%,83.5*,144.3*
CCc1nc(Nc2ccc(F)cc2)c2oc3ccccc3c2n1,11.7%,15.6%,1.3%,?,36.5*,44.6
O=[N+]([O-])c1ccccc1/C=C/C=N/N1CCCCC1,-0.2%,-25.2%,-9.1%,-7.2%,66.2*,62.6*
CCCC(=O)c1ccc(-c2ccccc2)cc1,-24.2%,2.3%,-11.0%,1.1%,28.3*,84.3*
Cn1c(SCC(N)=O)nnc1-c1ccc(C(C)(C)C)cc1,4.2%,-11.1%,-5.1%,-2.4%,16.6*,13.7
COc1ccc(OC)c(Cc2nnc(CCC(=O)NC3CCCCC3)o2)c1,4.5%,-0.4%,-1.3%,2.9%,25.0*,29.0*
C=CCn1c(Sc2ncc([N+](=O)[O-])s2)n[nH]c1=O,-9.0%,?,5.9%,?,21.1*,32.0
O=C(COc1ccc(F)cc1)Nc1ccc(S(=O)(=O)Nc2ncccn2)cc1,7.2%,26.0%,nt,nt,nt,nt
O=C(COc1ccc(Cl)cc1Cl)OCC(=O)c1ccc[nH]1,-3.2%,-11.7%,nt,nt,nt,nt
CCOc1ccc(N(C)C(=O)c2oc(=O)c3ccccc3c2-c2ccccc2)cc1,-3.3%,nt,nt,nt,nt,nt
CCOC(=O)c1oc2nc3c(cc2c1N)COC(C)(C)C3,1.1%,1.0%,-2.3%,3.8%,20.1*,81.9*
Cc1cc(C)cc(C(=O)OCC(=O)N2CCCCCC2)c1,4.1%,9.6%,nt,nt,nt,nt
O=C(N/N=C/c1c(O)n(CCC2=CCCCC2)c(=S)[nH]c1=O)c1ccccc1,-5.0%,10.4%,1.6%,?,34.9*,37.6*
Cc1ccc(C(=O)COC(=O)c2cccc(NC(=O)c3ccc([N+](=O)[O-])cc3[N+](=O)[O-])c2)cc1,5.2%,-8.1%,-6.8%,4.7%,35.7*,136.3*
CN1c2ccccc2C(C)(C)C12C=Cc1cc(O)ccc1O2 (stereo not drawn),?,-9.1%,-1.6%,-29.4%,20.6*,54.4
CCC(CC)C(=O)Nc1cc(-c2cccc(C)c2)nn1-c1ccccc1,6.7%,nt,nt,nt,nt,nt
CSc1cccc(NC(=S)N2CCC(N(C)C3CCCC3)CC2)c1,-9.2%,-15.9%,-0.7%,-5.4%,6.4,-10.7
COc1cc(Cl)ccc1OCc1cc(C(=O)NCC(C)c2ccccc2)no1 (stereo not drawn),3.3%,-3.2%,10.2%,-3.4%,25.0*,32.6
O=C(NCC1CCCO1)c1ccc2c(c1)OCO2 (stereo not drawn),-2.9%,-5.2%,3.4%,0.4%,10.5,27.2
O=C(c1ccccn1)N(Cc1ccco1)C1(C(=O)Nc2ccc(Br)cc2)CCCCC1,6.5%,-10.5%,nt,nt,nt,nt
O=C(Nc1nncs1)c1cc2c(s1)CCC2,-11.2%,-13.5%,-22.6%,2.1%,20.9*,30.0*
CC(=O)c1cccc(OCc2cc(C(=O)N3CC4C[C@@H]5CC3C[C@H](C4)C5)no2)c1,0.3%,-5.4%,3.8%,nt,28.8*,35.7
Clc1ccc(CCNc2ncnc3nc[nH]c23)cc1,-1.3%,-10.8%,-3.1%,-17.2%,14.2,30.2
N#Cc1ccc(CSc2nc3c(c(=O)[nH]2)CCC3)cc1,3.8%,nt,nt,nt,nt,nt
Cc1ccc(-c2cnc3n2CCCCC3)cc1,-3.2%,-1.4%,6.3%,-0.9%,2.2,14.4
Cn1nc(-c2ccccc2)c(-c2nc(-c3ccccc3Cl)no2)c1Cl,-1.8%,2.7%,-0.8%,-1.3%,-2.0,-4.1
